NS1 inh: inhibitors of influenza NS1 protein function | 0.4% of 270,000 active | Potency, µM (highest dose often 46.1 µM), for the others: at the top dose activity, positive = more growth; calls by dose curve; note: actives are rising curves; nearly all actives have a fitted effect of over 50% in size
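Compounds were scored for reversing the slow growth caused by influenza A NS1 in S. cerevisiae, measured by optical density at 600 nm. Assay medium contained 2% galactose at pH 6.0; NS1-free yeast of the same strain were the positive control.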
Pf growth 96h: inhibits malaria parasite growth, 96 h. AID 504834. 6.9% of 320,000 active. P. falciparum luciferase reporter growth, 96 h. Potency, µM (highest dose often 28.7 µM), for the others: at the highest dose activity change, negative = inhibition, hits mostly inhibitors; note: % is set by controls: 0 for no effect and ±100 for the full control effect
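Erythrocytes infected with luciferase-expressing P. falciparum were dispensed at 2% hematocrit and 0.05% parasitemia (final), then incubated with compounds 96 hours at 37 C in 5% CO2. Luminescence after detection reagent addition reported growth.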
SARS PLP yeast: blocks SARS-CoV papain-like protease in a yeast assay. S. cerevisiae expressing SARS-CoV PLpro, growth rescue. Potency, µM (highest dose often 32.9 µM), for inactives: at the highest dose activity, positive = growth rescue, hits mostly activators. 0.19% of 330,000 active. AID 485353; calls by dose curve; note: 0% is about no effect; nearly all actives have a fitted effect of over 55% in size
Pf growth 48h: inhibits P. falciparum growth in the first generation, 48 h | P. falciparum luciferase growth in erythrocytes, 48 h | Potency, µM (titrated, usually from 28.7 µM), inactives show at the top dose activity change, negative = inhibition, actives largely listed as inhibitors | 5.9% of 310,000 active | AID 504832; note: % is set by controls: 0 for no effect and ±100 for the full control effect
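Luciferase-expressing parasites in RBCs, 2% Hct / 0.1% parasitemia final; RPMI 1640 + 0.5% Albumax; 37 C, 5% CO2, one generation; luminescence read-out, lower signal = inhibition.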
* marks the source's active call; other numbers are inactive results; i = inactive; ? = inconclusive; · = not tested or not shown; [ ] = dose if it differs, or a comment. Only some compounds are listed: those with a hit (about 10% of all), similar ones and a draw of the others. Unless noted, calls come from the whole dose curve; as a rule, active = well fitted inhibition curve with a large enough effect; inconclusive = small, poorly fitted or top-dose-only effect, or another doubt; inactive = no such curve, though single readings can be large or run the other way. Potency is the fitted concentration of half-maximal effect.

SMILES	NS1 inh	Pf growth 96h	SARS PLP yeast	Pf growth 48h
COc1ccc2oc(C(=O)Nc3nc(-c4ccccn4)cs3)c(C)c2c1	·	6.6µM*	-4%	?
CCn1c(CNC(=O)COc2ccc(C(C)C)cc2)nnc1SCC(=O)Nc1cc(F)ccc1C	9%	?	-1%	?
Cc1cccc(N(CC(=O)NCc2ccc(F)cc2)C(=O)c2csnn2)c1C	-4%	3%	1%	?
O=C(NCCc1ccccc1)C1CC(=O)N(C2CCCCC2)C1 (configuration not stated)	5%	5.9µM*	8%	11%
CCOC(=O)Cc1csc(NC(=O)CCc2ccc(S(=O)(=O)N3CCOCC3)cc2)n1	-3%	?	-3%	2.6µM*
Cn1c(C(=O)N2CCN(c3ncccn3)CC2)cc2c(=O)n(C)c3ccccc3c21	-23%	10µM*	8%	·
CCN(Cc1ccncc1)C(=S)Nc1c(C)cccc1C	7%	2.1µM*	2%	22%
COc1ccc(-n2c(C)c(C)c3c(N)ncnc32)cc1	5%	-16%	-11%	13%
Cc1ccc(C)c(N=Nc2ccc(O)c3ncccc23)c1	·	?	?	2.1µM*
CC(C)(C)n1nnnc1C(c1cccnc1)N1CCN(c2ccccc2)CC1 (configuration not stated)	-76%	-17%	-23%	?
COc1cc2c(cc1OC)CN(c1ccc([N+](=O)[O-])cc1C#N)CC2	6%	15µM*	-21%	-7%
O=C(CCNS(=O)(=O)/C=C/c1ccccc1)NCCc1c[nH]c2ccccc12	4%	-6%	0%	-5%
COc1ccccc1N1CCN(C(=O)c2sc3ncnc(N4CCN(c5ccccn5)CC4)c3c2C)CC1	-51%	2%	1%	12µM*
COc1ccc(N=C2NN=C(c3c(C)[nH]c4ccccc34)CS2)cc1	?	?	5%	?
Cc1cccc(C)c1-n1c(C)nn(CC#N)c1=O	-1%	-34%[5.75 µM]	1%	14%
CC1CCCN(C2(O)C(=O)Nc3c(C(F)(F)F)cccc32)C1 (configuration not stated)	3%	-13%	0%	4.1µM*
CC1=NN(/C(=N\c2nnc(C)s2)Nc2ccccc2)[C@H](c2cccc3ccccc23)S1	20%	9.3µM*	-29%	6.6µM*
O=C(O)CC/C(=N\Nc1ccc(S(=O)(=O)N2CCOCC2)cc1[N+](=O)[O-])c1cccs1	5%	12µM*	3%	6.6µM*
CC(=O)Nc1ccc(S(=O)(=O)NC(C(=O)O)C2=CCC=CC2)cc1 (configuration not stated)	-4%	3.7µM*	2%	28%
CC(=O)N1c2ccc3ccccc3c2C2C=CCC2C1c1ccc(Br)cc1 (configuration not stated)	10%	46%	-12%	5.9µM*
CC(=O)Nc1ccc2c(c1)N(C(C)=O)c1ccccc1CC2	6%	?	0%	?
CCn1c2c(c(=N)c3c1CCC3)CCC2	17%	0.19µM*	-11%	0.47µM*
Cc1ccc(Cn2ccc(=O)c(Cc3c(Cl)cccc3Cl)c2C)cc1	-34%	0.41µM*	0%	?
CCOC(=O)CN(C(=O)CSc1nnc(CNc2ccc(C)cc2C)n1CC)c1ccccc1	-8%	9.3µM*	3%	?
COc1ccc(N(CC(=O)N2CCN(c3ccccc3)CC2)S(=O)(=O)c2ccc(C)cc2)cc1	7%	?	3%	15%
SMILES	NS1 inh	Pf growth 96h	SARS PLP yeast	Pf growth 48h
O=c1cc(-c2ccc(OCc3ccccc3)cc2)oc2cc(OCc3ccccc3)cc(OCc3ccccc3)c12	·	·	-5%	·
COC(=O)C1=C(C)NC(C)=C(C(=O)OCCCN2CCC(c3ccccc3)(c3ccccc3)CC2)C1c1cccc([N+](=O)[O-])c1 (configuration not stated)	·	15µM*	·	1.5µM*
CC(C)(C)c1cc(C(=O)NC2CC2)n(Cc2ccc(F)cc2)n1	3%	?	1%	?
CCOc1ccc(S(=O)(=O)NCCC(=O)OCC(=O)Nc2cc(C)on2)cc1	-9%	91%	-1%	17%
Cc1ccc(N(C(C)C(=O)Nc2cc(Cl)ccc2Oc2ccccc2)S(C)(=O)=O)cc1 (configuration not stated)	25%	7.4µM*	3%	4.7µM*
Cc1c2ccncc2c(C)c2c1[nH]c1ccccc12	-31%	1µM*	-4%	1µM*
CCOc1ccc2cc(C#N)c(SCC(=O)NC(C)CC)nc2c1 (configuration not stated)	-3%	7.4µM*	-1%	3%
CCc1ccccc1S(=O)(=O)c1c(C)cc(C)nc1Cl	-4%	-8%	0%	-5%
COc1ccc(NC(=O)COc2ccc(N(C)S(=O)(=O)c3ccc(C)cc3)cc2)cc1	-3%	-27%	18%	-24%
CCC(=O)N(CCc1ccccc1C)Cc1cc2ccc(C)cc2[nH]c1=O	?	0%	-1%	-9%
CCOC(=O)C1CCCN(C2=NC(=O)/C(=C/c3ccc(N(C)C)cc3)S2)C1 (configuration not stated)	-7%	26%	0%	6.6µM*
CCn1c(SCC(=O)N2CCC(C)CC2)nc2c(c1=O)SC(C)C2 (configuration not stated)	-34%	6.6µM*	-6%	?
Cc1ccc(C(=O)N(C)Cc2ccccc2)cc1S(=O)(=O)N1CCOCC1	-1%	23%	4%	-29%
COc1cc(/C=N/NC(=O)c2ccccn2)ccc1OC(=O)c1ccc(Br)cc1	9%	14%	-2%	46%
CCc1ccccc1NC(=O)N1CCC(NC(=O)C(Cc2ccc(OC)c(OC)c2)NC(C)=O)CC1 (configuration not stated)	15%	12µM*	0%	?
CCN(C(=O)CSc1nnc(C)n1-c1cccc(C)c1)C1CCS(=O)(=O)C1 (configuration not stated)	·	-23%	3%	-27%
CCc1ncnc2cc(OC)c(OC)cc12	·	?	·	3%
Cc1ccccc1OCCC(=O)OCC(=O)Nc1cc(S(=O)(=O)N2CCOCC2)ccc1Cl	·	8%	-1%	-4%
CO[C@H]1/C=C/O[C@@]2(C)Oc3c(C)c(O)c4c(O)c(c5c(c4c3C2=O)NC2(CCN(CC(C)C)CC2)N=5)=NC(=O)/C(C)=C\C=C\[C@H](C)[C@H](O)[C@@H](C)[C@@H](O)[C@@H](C)[C@H](OC(C)=O)[C@@H]1C	·	5.4µM*	·	8.5µM*
O=C(NCCCN1CCCC1=O)C1CCN(S(=O)(=O)c2ccc(Cl)cc2)CC1	·	?	-5%[6.58 µM]	-16%
O=C(NCCCNC(=O)c1ccco1)c1ccc(F)cc1	12%	16%	0%	6%
Cc1nnc(SCC(=O)Nc2nccs2)s1	?	-28%	13%	19%
O=C1CC(c2ccccc2Oc2cccc(Cl)c2)C(n2cncn2)C(=O)C1C1NCCc2ccccc21 (configuration not stated)	18%	-14%	4%	0%
Nc1ccc2nc(CCCCCCc3nc4ccc(N)cc4[nH]3)[nH]c2c1	8%	89%	0%	?
C[C@H](NCCc1ccc(O)cc1)[C@@H](O)c1ccc(O)cc1	·	-12%	·	-6%
CCN1CCN(c2cc(C)c3cc(NC(=O)c4cccnc4Cl)ccc3n2)CC1	4%	·	-6%	·
CC(C)NC(=O)C(=O)Nc1cc2c3c(c1)C(C)C(=O)N3CCC2 (configuration not stated)	3%	36%	1%	7%
COc1ccccc1NC(=S)N(Cc1ccco1)Cc1cc2cc(C)cc(C)c2[nH]c1=O	7%	-17%	5%	3.3µM*
O=C(COC(=O)c1ccc(CO)cc1)Nc1ccc2ccccc2c1	·	19%	-2%	0%
O=[N+]([O-])c1cc(/C=N/Nc2nc3ccccc3[nH]2)c(O)cc1O	?	0%	16µM*	2.1µM*
